# Screening results (PubChem)
# ATXN2 expr inh – inhibitors of ATXN2 expression; HEK-293 ATXN2-luciferase reporter, luminescence, 24 h; Potency, µM (doses to about 57 µM), for inactives: top-dose activity change, negative = inhibition, hits mostly inhibitors; hit rate 0.72% among 360,000; AID 1745845; also: potency is read from the fitted curve at half-maximal effect; % is scaled to controls: 0 for no effect and ±100 for the full control effect; nearly all actives have a fitted effect of over 55% in size
#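 qHTS (up to 57 uM final) was run with 24 h compound exposure of reporter cells at 37 °C. Each well was multiplexed: SteadyGlo luminescence measured ATXN2-luciferase expression after a fluorogenic Gly-Phe-AFC viability readout (25 uM final).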
# CtBP-E1A blk – inhibitors of CtBP/E1A interaction. activity change, % (test concentration not listed). AlphaScreen GST-E1A/His-CtBP binding, 1536-well; active compounds read low. hit rate 0.49% among 340,000; in the data active = activity change below about -65%; inconclusive = mostly about -30% to -63%; also: % is scaled to controls: 0 for no effect and ±100 for the full control effect
#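 AlphaScreen with 125 nM GST-E1A and 125 nM His-CtBP (5X stocks) in Tris pH 8.0, 300 mM NaCl, BSA, Tween 20, TCEP. Compounds preincubated 2 h at 37 deg C, then glutathione donor/nickel acceptor beads added for 1 h at 37 deg C in dark.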
# Six1-Eya2 inh – inhibitors of human Six1/Eya2 interaction; activity change, % (concentration not given with the values); hit rate 0.56% among 360,000; Q15475+O00167; AlphaScreen GST-Six1/His-Eya2 binding, biochemical; active compounds read low; in the data active = activity change below about -65%; inconclusive = mostly about -30% to -63%; also: % is scaled to controls: 0 for no effect and ±100 for the full control effect
# Target sequence (O00167 whole entry, looked up): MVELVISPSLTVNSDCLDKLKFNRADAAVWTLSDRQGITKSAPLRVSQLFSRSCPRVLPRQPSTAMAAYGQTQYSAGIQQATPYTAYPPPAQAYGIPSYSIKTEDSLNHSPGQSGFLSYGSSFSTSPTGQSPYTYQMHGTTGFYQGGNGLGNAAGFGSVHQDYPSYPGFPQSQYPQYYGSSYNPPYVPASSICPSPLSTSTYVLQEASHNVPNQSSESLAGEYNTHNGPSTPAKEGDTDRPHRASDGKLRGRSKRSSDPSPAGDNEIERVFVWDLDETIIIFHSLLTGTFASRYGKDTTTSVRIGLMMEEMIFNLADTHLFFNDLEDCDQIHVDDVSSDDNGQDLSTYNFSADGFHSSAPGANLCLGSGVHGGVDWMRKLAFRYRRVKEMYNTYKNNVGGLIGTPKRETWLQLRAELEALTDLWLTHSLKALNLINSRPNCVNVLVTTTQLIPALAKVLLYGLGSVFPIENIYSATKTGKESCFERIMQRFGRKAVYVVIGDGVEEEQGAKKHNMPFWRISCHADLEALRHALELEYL
# Target sequence (Q15475 whole entry, looked up): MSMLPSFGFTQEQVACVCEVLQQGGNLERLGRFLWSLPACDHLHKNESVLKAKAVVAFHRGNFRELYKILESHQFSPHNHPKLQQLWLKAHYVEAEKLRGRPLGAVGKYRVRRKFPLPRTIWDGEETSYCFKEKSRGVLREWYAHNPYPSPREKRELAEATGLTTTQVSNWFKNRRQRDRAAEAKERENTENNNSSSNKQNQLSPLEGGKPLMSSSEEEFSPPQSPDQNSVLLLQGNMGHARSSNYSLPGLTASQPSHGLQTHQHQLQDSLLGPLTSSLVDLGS
#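 Homogeneous AlphaScreen proximity assay pairing GST-Six1 with His-tagged Eya2 (added as 5X mix: 250 nM and 500 nM) in 50 mM Tris pH 8.0, 300 mM NaCl, 1 mM TCEP. Glutathione donor and nickel acceptor beads; 1 h, 37 °C, dark.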
# TGFb SMAD3 inh – blocks TGF-b signaling; HepG2 CAGA-GFP TGF-b/SMAD3 reporter, GFP fluorescence, 18 h; TGF-beta stimulated, 500 pg/mL final; Potency, µM (highest dose often 46.1 µM), without a hit: at the highest dose activity, negative = inhibition, actives largely listed as inhibitors; hit rate 1.2% among 410,000; also: potency is read from the fitted curve at half-maximal effect; % is scaled to controls: 0 for no effect and ±100 for the full control effect; nearly all actives have a fitted effect of over 65% in size
#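 Per well, imaged GFP fluorescence of HEPG2 CAGA-GFP cells gives the signal; cells get compound, then TGF-beta (500 pg/mL final), 18 h at 37 degrees C; %Activity versus -TGF-beta and +DMSO controls.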
# HepG2 tox – counter-screen for TGF-b inhibitors: cytotoxicity in HepG2 cells; hit rate 0.76% among 410,000; AID 588856; Potency, µM (titrated, usually from 46.1 µM), inactives show at the top dose activity change, negative = cytotoxicity, hits mostly cytotoxic; HepG2 CAGA-GFP viability, ATP luminescence, 18 h; also: potency is read from the fitted curve at half-maximal effect
#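 CellTiter-Glo luminescence gave cytotoxicity after 18 hours at 37 degrees C. The cells were HepG2 CAGA-GFP in 1% FBS DMEM, stimulated with 500 pg/mL TGF-beta after compound addition. %Activity was normalised to no-cell wells (complete cell-killing) and DMSO (no toxicity), and curves were fitted and classified.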
# S2 tox – reduces viability in counter-screen for ATXN expression inhibitors; S2 cells (HEK-293 line with an ATXN2-luciferase reporter) viability, CellTiter-Fluor protease fluorescence, 24 h; Potency, µM (doses to about 56.7 µM), most hits filed as cytotoxic; hit rate 0.49% among 400,000; also: potency is read from the fitted curve at half-maximal effect; nearly all actives have a fitted effect of over 40% in size
# Starred values were filed as active, the others as inactive; i = inactive; ? = inconclusive; / = no result given; [ ] = remark or other dose. This is a sample that favours compounds with a hit; in the whole collection about 2.8% have one here. Unless noted, calls follow the shape of the dose curve; as a rule, active = well fitted curve in the direction sought with a large enough effect; inconclusive = small, poorly fitted or top-dose-only effect, or another doubt; inactive = no such curve, though single readings can be large; an effect the other way counts as inactive or inconclusive.
SMILES,ATXN2 expr inh,CtBP-E1A blk,Six1-Eya2 inh,TGFb SMAD3 inh,HepG2 tox,S2 tox
O=C1CC(c2ccccc2)Cc2[nH]c(=O)c(C(=O)Nc3ccc(F)cc3)cc21 (configuration not stated),9%,/,/,-3%,-31%,i
COc1ccc(CNS(=O)(=O)c2cc(C(=O)Nc3cc(Cl)cc(Cl)c3)ccc2F)cc1,/,/,/,7.1µM*,10µM*,/
CC(C)c1c(C(=O)NCC2(N3CCCCC3)CCCC2)cnn1-c1nccc(-c2ccco2)n1,/,/,/,/,/,i
N#Cc1ccc(NC(=O)Nc2ccccc2Br)c2n[nH]nc12,8%,/,/,/,/,/
Nn1cnnc1N/N=C/c1cc(Br)cc(Br)c1O,?,-91*,-92*,-33%,-39%,i
COc1cccc(N2CCN(c3ncnc4c3cnn4-c3ccc(C)cc3C)CC2)c1,7.9µM*,-2,-25,?,-60%,10µM*
O=C(N/N=C/c1cccs1)c1n[nH]c2c1CCCC2,15µM*,10,-6,6%,-46%,i
CN(C(=O)COC(=O)c1ccccc1Nc1ccccc1)c1c(N)n(Cc2ccccc2)c(=O)[nH]c1=O,?,4,-5,?,14%,i
COc1ccc(/C=C2/Sc3ccc(C(=O)NCCCN4CCOCC4)cc3NC2=O)cc1OC,-38%,-25,-26,14µM*,20µM*,?
O=C(OCn1ncc(Br)c(Br)c1=O)c1ccccc1Cl,7.9µM*,8,-11,13µM*,18µM*,10µM*
O=C(Nc1nc(-c2ccncc2)cs1)c1ccco1,42%,-5,-23,-1%,-34%,i
Cc1cc(C)n(-c2cccc(C(=O)NCC3Cc4cccc(-c5ccccn5)c4O3)c2)n1 (configuration not stated),/,/,/,/,/,i
COc1ccc(-c2cc(=O)c3c(O)cc(O)cc3o2)cc1,116%,-21,-20,10µM*,-57%,i
COc1ccc(C2CC(c3cccc(F)c3)=NN2c2ccc(S(N)(=O)=O)cc2)cc1 (configuration not stated),?,47,37,11µM*,-98%,/
CCCCn1c(=N)n(CCOc2ccccc2OC)c2ccccc21,/,/,/,10µM*,-59%,/
O=[N+]([O-])c1cc(C(F)(F)F)cc([N+](=O)[O-])c1NCCNC(=S)Nc1ccc(Cl)c(Cl)c1,?,-25,-25,11µM*,11µM*,/
COC(=O)C[C@H]1c2cc(C(F)(F)F)ccc2S(=O)(=O)N1C1CCCCC1,-5%,6,7,?,-4%,i
CC(=O)c1ccc(NC(=O)c2noc3c2CCC3)cc1,4µM*,-9,-2,0%,-8%,i
CCN1CCN(CCNC(=O)c2ccc(/C=C3\Sc4ccccc4N(Cc4ccccc4F)C3=O)cc2)CC1,?,-10,-3,?,14µM*,i
COc1cccc(Nc2nc3cc(Cl)c(Cl)cc3nc2-n2nc(C)cc2C)c1,0%,/,/,13%,-8%,i
COc1ccccc1OCC(=O)OC/C(O)=C(\C#N)c1nc2ccccc2[nH]1,/,/,-13,-11%,2%,3.2µM*
COc1cccc(NC(=O)Cn2c(CCC(=O)O)ccc2-c2ccc(C)cc2)c1,/,/,0,?,16µM*,i
CCN(CC)c1cc2c(cc1F)c(=O)c(S(=O)(=O)c1ccc(OC)cc1)cn2CC,/,/,/,3%,-4%,/
C[C@@H]1CN([C@H](C)CO)S(=O)(=O)c2ccc(C#CC3CCCC3)cc2O[C@H]1CN(C)C(=O)Cc1ccccc1,?,-5,-6,?,16µM*,22µM*
CCCCC(C)(C)[C@H](O)C=C[C@H]1[C@H](O)CC(=O)[C@H]1CC=CCCCC(=O)O,7%,/,/,/,/,/
SMILES,ATXN2 expr inh,CtBP-E1A blk,Six1-Eya2 inh,TGFb SMAD3 inh,HepG2 tox,S2 tox
Cc1onc(-c2c(Cl)cccc2Cl)c1C(=O)N/N=C(\N)COc1ccc(Cl)cc1,?,-12,-12,6.3µM*,-64%,?
O=C(OCc1cnc(Cl)s1)c1ccccc1Cl,8%,23,35,23%,4%,i
O=C(C=Cc1cccc(S(=O)(=O)Nc2ccccc2)c1)NO,89%[116 µM],/,/,/,/,/
CC1=Nn2c(nnc2-c2ccc(F)cc2)SC1,20%,2,-1,-1%,-34%,i
CCN1CCN(Cc2ccc(NC(=O)c3cc(NC(=O)c4ccc5n[nH]nc5c4)cc(OC)c3)cc2C(F)(F)F)CC1,9%,-2,0,?,3%,i
O=C(N/N=C\c1ccccn1)c1ccccc1O,-54%,?,?,?,3.2µM*,i
CN(CCO)C(=O)c1cn(C2CCCN(Cc3cccc4ccccc34)C2)nn1 (configuration not stated),/,/,/,/,/,i
Cc1ccn2c(Cc3ccccc3)c(-c3ccc(Br)cc3)nc2c1,0%,0,20,9%,-2%,14µM*
Cc1nc2ccccc2nc1N/N=C/c1ccc(O)cc1,42%,-7,-23,-6%,-16%,i
CCOc1ccccc1NC(=O)C(Cc1ccccc1)NS(=O)(=O)c1ccc(Br)s1 (configuration not stated),-32%,/,/,?,-27%,i
COc1ccccc1Nc1nc(-c2c(C)nc3ncccn23)cs1,-33%,-92*,-85*,-19%,-74%,?
Oc1cccc2cc(Nc3ccccc3)cnc12,7.1µM*,/,/,3.5µM*,0%,?
COCCCOc1cc(NCc2ccccc2)c2ncn(C(C)C)c2c1,-3%,-25,-18,7%,-2%,i
CCN1CCN(C(=O)Cn2ncc3c4ccccc4n(Cc4c(C)cc(C)cc4C)c3c2=O)CC1,/,/,/,16µM*,-96%,/
CCOc1ccc2c(c1)c(N=NC(=N)N)c(O)n2C,12%,?,-80*,-17%,-24%,i
COc1cc(CN2CCOc3ccc(CN4CCC(O)(c5cccnc5)CC4)cc3C2)cc(OC)c1,/,/,/,/,/,i
O=C(/C=C/c1cccs1)c1cc(Br)ccc1OC(=O)N1CCOCC1,?,-2,1,-4%,11µM*,i
O=C(O)CCN1C(=O)/C(=C\c2ccc(-c3nc4ccccc4s3)o2)SC1=S,6%,-75*,?,8%,-8%,?
CN(C)c1ccc(/C=C2\CCc3ccccc32)cc1,/,/,/,0%,-27%,/
Cc1ccc(-n2nc(C(=O)NCc3ccc(F)cc3Cl)c3c4ccccc4n(C)c3c2=O)cc1,-6%,/,/,10%,-2%,i
O=C(c1cccc(F)c1)N(Cc1cc2cc3c(cc2nc1N1CCOCC1)CCC3)CC1CCCO1 (configuration not stated),/,/,/,/,/,i
